In the supplement of paper PMC6411743:
± gives the standard deviation of the averaged measurements. About 5,400 targets were measured; listed, in parts, are those with the largest changes and a random draw of the rest.

Compound: Nc1nc2c(ncn2[C@@H]2O[C@H](COP(=O)(O)OP(=O)(O)OP(=O)(O)O)[C@@H](O)[C@H]2O)c(=O)[nH]1 [guanosine triphosphate]
Assay: NP40-soluble protein abundance relative to vehicle (solubility fold change) (ratio); higher = more soluble protein in presence of GTP
Method: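 Solubility proteome profiling in Jurkat crude lysate. Lysate was treated with Mg-GTP (0.1-10 mM) for 10 min at room temperature and 3 min at 37 °C, then solubilised with 0.8% NP40 and benzonase, followed by ultracentrifugation. Proteins were quantified by TMT10 LC-MS/MS; the value is the NP40-soluble abundance relative to the NP40-processed vehicle, from 3 independent experiments.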

UniProt Q8IXT5, sequence (Q8IXT5 whole entry, one chain of several): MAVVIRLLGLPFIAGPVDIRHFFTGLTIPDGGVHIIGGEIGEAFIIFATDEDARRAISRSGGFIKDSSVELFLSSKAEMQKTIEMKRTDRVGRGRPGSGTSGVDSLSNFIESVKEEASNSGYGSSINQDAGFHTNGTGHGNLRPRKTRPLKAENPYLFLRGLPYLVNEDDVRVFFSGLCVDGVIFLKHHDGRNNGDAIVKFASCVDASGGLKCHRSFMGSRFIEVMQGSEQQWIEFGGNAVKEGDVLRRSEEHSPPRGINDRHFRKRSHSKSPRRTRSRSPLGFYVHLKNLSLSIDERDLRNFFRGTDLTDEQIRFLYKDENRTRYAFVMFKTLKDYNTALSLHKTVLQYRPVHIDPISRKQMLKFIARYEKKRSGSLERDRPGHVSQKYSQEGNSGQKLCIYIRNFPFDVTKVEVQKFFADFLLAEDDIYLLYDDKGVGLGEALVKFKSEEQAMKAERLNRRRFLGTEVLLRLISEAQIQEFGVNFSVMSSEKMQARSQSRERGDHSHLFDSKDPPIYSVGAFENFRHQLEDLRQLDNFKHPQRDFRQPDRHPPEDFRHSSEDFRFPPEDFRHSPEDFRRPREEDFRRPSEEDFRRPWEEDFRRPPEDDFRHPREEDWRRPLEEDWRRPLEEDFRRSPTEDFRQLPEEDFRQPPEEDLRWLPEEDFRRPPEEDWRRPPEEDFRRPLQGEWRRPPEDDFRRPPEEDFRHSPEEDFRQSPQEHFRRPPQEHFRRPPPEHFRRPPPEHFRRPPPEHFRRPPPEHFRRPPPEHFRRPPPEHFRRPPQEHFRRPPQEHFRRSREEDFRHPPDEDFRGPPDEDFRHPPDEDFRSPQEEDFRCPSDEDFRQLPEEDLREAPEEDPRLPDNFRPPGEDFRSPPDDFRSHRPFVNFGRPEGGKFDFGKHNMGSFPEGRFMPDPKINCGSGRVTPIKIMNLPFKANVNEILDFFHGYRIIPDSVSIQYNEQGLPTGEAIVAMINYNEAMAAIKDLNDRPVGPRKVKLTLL
UniProt Q9BQ75, sequence (Q9BQ75 whole entry, one chain of several): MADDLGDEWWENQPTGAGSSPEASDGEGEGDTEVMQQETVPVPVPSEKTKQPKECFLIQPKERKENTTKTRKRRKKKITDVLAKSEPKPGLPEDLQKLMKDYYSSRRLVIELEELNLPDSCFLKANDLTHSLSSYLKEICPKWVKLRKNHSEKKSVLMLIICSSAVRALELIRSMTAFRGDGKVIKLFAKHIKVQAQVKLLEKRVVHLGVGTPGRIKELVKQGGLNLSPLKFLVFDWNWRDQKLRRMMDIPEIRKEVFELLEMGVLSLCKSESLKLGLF
UniProt P55196, sequence (P55196 whole entry, one chain of several): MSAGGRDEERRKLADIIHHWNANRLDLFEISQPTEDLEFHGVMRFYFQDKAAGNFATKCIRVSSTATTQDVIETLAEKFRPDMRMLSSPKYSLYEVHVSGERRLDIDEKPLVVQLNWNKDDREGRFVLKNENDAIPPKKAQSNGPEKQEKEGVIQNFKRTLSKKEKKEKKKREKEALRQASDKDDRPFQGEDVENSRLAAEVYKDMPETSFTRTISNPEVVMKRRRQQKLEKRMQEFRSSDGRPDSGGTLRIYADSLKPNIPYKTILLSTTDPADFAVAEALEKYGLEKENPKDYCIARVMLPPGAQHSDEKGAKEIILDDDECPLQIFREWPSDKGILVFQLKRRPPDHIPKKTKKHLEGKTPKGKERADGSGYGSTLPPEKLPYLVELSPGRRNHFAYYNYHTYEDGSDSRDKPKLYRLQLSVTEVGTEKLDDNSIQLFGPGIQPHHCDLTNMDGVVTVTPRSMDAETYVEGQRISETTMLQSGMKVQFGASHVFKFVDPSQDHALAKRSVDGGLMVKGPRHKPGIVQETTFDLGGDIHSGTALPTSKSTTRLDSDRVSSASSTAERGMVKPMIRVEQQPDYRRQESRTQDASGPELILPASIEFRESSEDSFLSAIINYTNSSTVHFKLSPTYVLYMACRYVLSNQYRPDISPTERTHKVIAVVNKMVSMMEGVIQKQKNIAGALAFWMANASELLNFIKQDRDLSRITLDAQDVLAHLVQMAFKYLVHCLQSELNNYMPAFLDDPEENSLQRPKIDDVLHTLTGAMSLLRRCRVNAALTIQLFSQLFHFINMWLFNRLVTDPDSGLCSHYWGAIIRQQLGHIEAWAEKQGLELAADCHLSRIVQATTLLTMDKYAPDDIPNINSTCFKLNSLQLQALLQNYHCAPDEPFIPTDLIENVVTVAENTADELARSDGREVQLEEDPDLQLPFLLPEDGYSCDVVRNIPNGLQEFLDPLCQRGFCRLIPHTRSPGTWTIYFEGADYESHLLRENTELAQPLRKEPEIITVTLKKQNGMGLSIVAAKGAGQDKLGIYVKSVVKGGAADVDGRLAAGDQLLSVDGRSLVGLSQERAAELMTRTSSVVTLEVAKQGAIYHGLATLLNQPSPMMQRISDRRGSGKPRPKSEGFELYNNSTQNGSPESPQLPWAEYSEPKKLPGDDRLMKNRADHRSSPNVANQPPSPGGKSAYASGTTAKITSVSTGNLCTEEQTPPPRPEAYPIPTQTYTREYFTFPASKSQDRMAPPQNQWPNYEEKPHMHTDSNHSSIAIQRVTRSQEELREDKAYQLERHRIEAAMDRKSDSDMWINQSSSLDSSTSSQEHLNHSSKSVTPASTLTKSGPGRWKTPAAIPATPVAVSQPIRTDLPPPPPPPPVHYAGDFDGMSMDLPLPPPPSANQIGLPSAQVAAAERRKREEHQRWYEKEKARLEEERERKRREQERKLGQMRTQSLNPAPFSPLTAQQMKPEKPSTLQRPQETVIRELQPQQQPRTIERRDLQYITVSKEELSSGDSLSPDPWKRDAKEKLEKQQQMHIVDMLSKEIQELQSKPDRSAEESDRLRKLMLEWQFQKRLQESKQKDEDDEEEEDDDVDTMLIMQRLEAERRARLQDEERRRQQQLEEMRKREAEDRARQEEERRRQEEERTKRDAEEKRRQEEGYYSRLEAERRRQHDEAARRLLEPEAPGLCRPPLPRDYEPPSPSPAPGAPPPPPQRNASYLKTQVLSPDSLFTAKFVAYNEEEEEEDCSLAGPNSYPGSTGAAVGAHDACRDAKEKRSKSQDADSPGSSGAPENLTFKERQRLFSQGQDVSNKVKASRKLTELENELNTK
UniProt Q96EK7, sequence (Q96EK7 whole entry, one chain of several): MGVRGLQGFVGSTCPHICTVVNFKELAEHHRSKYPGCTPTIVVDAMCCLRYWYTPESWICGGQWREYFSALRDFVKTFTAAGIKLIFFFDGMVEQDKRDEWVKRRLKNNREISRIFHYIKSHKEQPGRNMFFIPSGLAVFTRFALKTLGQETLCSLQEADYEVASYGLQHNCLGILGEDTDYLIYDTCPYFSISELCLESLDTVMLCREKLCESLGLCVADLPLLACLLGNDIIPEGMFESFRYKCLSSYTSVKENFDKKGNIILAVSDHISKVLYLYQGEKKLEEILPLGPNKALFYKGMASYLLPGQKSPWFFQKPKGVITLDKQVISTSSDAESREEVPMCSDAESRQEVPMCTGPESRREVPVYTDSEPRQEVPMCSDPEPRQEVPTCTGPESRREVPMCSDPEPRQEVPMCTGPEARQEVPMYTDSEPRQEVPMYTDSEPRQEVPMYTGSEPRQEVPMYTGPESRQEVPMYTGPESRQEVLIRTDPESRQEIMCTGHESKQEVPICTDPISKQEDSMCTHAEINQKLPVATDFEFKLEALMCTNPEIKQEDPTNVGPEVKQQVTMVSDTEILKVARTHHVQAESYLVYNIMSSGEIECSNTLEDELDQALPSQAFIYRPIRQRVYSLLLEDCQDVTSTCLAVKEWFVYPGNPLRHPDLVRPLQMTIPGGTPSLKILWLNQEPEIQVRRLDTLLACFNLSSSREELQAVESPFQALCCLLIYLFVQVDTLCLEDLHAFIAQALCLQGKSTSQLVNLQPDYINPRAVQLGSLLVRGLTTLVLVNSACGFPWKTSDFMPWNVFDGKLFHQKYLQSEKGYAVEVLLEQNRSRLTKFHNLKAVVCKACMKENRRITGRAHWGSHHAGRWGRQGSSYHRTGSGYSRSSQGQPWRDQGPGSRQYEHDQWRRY
UniProt P11802, sequence (P11802 whole entry, one chain of several): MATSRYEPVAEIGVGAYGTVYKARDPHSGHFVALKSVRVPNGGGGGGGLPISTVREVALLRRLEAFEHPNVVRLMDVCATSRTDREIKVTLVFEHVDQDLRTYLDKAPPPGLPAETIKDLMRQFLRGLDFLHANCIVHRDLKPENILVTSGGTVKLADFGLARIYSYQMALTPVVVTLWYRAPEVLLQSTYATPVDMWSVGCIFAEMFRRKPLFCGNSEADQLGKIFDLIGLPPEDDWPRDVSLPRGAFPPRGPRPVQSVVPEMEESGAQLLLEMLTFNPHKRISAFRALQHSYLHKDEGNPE

Target	NP40-soluble protein abundance (concentration: 0.1mM)	NP40-soluble protein abundance (concentration: 0.5mM)	NP40-soluble protein abundance (concentration: 1mM)	NP40-soluble protein abundance (concentration: 2mM)	NP40-soluble protein abundance (concentration: 4mM)	NP40-soluble protein abundance (concentration: 6mM)	NP40-soluble protein abundance (concentration: 8mM)	NP40-soluble protein abundance (concentration: 10mM)
A8MQ02|J3KN01|P55196|P55196-3|P55196-5 (UniProt P55196)	1.15 ± 0.16	0.987 ± 0.079	1 ± 0.038	1.05 ± 0.14	1.18 ± 0.34	1.18 ± 0.21	1.16 ± 0.14	1.13 ± 0.078
F5GY05 (UniProt Q96EK7)	1.06 ± 0.034	1 ± 0.11	1.01 ± 0.036	1.06 ± 0.083	1 ± 0.047	0.99 ± 0.042	1.05 ± 0.083	1.05 ± 0.13
F8VTV8|F8VWX7|F8VYH9|P11802 (UniProt P11802)	0.977 ± 0.13	1.06 ± 0.048	0.999 ± 0.041	1.05 ± 0.071	1.06 ± 0.056	1.02 ± 0.049	0.995 ± 0.04	0.973 ± 0.015
C9IY68|C9J384|Q9BQ75|Q9BQ75-2 (UniProt Q9BQ75)	0.945 ± 0.058	1.03 ± 0.083	1.06 ± 0.071	1.1 ± 0.058	1.17 ± 0.069	1.22 ± 0.094	1.23 ± 0.12	1.31 ± 0.04
B9ZVT1|Q8IXT5 (UniProt Q8IXT5)	1.02 ± 0.081	1.13 ± 0.19	1.21 ± 0.078	1.28 ± 0.25	1.29 ± 0.29	1.3 ± 0.32	1.45 ± 0.47	1.48 ± 0.39
